eIF4E 4G PPI: blocks eIF4E binding to eIF4G. P63073+Q04637. TR-FRET eIF4E-eIF4GI(517-606) binding, 2 h. inhibition, % at 21.7 µM. hit rate 0.37% among 220,000;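 active = inhibition above about 30%, limit read from the data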;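 also: 0% = full FRET control wells and 100% = background wells lacking eIF4GI fragment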
eIF4H inh: inhibitors of RNA binding by human eIF4H. Q15056. hit rate 0.94% among 290,000. eIF4H fluorescence polarization binding assay. inhibition, % at 35 µM;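 also: calls also rest on retests at 20 µM and on dose response follow-up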
PABP polyA inh: PABP-poly(A) binding inhibition; PABP-poly(A) RNA binding, fluorescence polarization; inhibition, % at 35 µM; hit rate 1% among 290,000;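 also: calls also rest on retests at 20 µM and on dose response follow-up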
Target sequence (P11940 whole entry, looked up): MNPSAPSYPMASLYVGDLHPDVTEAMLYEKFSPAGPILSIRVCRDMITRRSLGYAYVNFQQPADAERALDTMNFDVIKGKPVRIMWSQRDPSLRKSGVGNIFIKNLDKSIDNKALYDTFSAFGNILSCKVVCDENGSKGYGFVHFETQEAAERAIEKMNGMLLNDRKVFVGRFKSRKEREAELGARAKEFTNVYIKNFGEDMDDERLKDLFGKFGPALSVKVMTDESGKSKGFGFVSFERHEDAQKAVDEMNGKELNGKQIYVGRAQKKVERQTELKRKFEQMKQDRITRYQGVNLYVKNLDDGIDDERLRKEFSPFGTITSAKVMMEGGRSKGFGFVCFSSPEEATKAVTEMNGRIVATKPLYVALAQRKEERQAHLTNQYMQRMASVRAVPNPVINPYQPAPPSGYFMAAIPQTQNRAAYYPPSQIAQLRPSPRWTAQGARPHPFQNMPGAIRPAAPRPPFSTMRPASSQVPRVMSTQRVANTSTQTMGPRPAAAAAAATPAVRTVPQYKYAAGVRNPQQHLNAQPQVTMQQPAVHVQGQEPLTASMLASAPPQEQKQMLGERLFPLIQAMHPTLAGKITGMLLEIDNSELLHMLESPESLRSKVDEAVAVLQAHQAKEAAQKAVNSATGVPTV
MLLE-PAM2 inh: inhibitors of microRNA-mediated deadenylation, human PABP1 MLLE binding; inhibition, % at 20 µM; P11940; hit rate 0.36% among 360,000; GST-MLLE / FITC-PAM2 fluorescence polarization; AID 588489; in the data active = inhibition above about 35%, passing the limit was not always enough;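 also: plate controls were DMSO wells with GST-MLLE for no effect and wells lacking GST-MLLE protein for full effect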
PERK inh: blocks human PERK kinase. CHO PERK-DD fusion, SEAP luminescence translation reporter. inhibition, % at 5.6 µM. hit rate 0.17% among 220,000. AID 1416;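 active = inhibition above the mean inhibition of all tested compounds plus 3 SD, set separately per screening campaign, cut at about 2.9% in these data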;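 also: PERK kinase domain activated by AP20187 dimerizer at 100 nM; 0% = DMSO with dimerizer and 100% = rapamycin at 8.4 µM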
Starred values were filed as active, the others as inactive; ? = inconclusive; / = no result given; + = active, no number; [ ] = another dose, or the depositor's remark. Compounds with a hit are over-represented: about 1.6% of the library has one in this group of screens. Unless noted, no rule for the calls is given here.

SMILES | eIF4E 4G PPI | eIF4H inh | PABP polyA inh | MLLE-PAM2 inh | PERK inh
Fc1cccc(Cl)c1C1Nc2cccc3cccc(c23)N1 | / | 96* | 87* | -25 | /
C/C(=N\NC(=S)NCc1ccccc1)c1cccc(Br)c1 | -1 | -5 | 28 | 23 | 1
CCCC(=O)N1CCC1(C)C(=O)NCc1ccccc1SC (stereo not drawn) | / | / | / | 14 | /
Clc1ncccc1OCc1ccccc1 | / | / | / | 0 | /
Cc1ccccc1-n1c(C)cc(/C=C(\C#N)C(=O)NCC2CCCO2)c1C (stereo not drawn) | 12 | 88* | 2.3* | 4 | 0
O=C(/C=N/O)Nc1ccc(F)cc1 | 53* | -12 | -4 | 2 | 0
COc1ccc(OCC(=O)NNC(=O)Cn2c(=O)cnc3ccccc32)cc1 | / | / | / | 19 | /
COCCCN1CN(Cc2ccccc2)CNC1=S | 1 | 0.6* | 58 | -78 | 0
COc1ccc(Nc2nnc(SCc3cc(=O)n4ccsc4n3)s2)cc1 | -7 | 75* | 31* | 7 | 0
Cc1ccc(C2CC2C(=O)NNC(=S)Nc2ccc(Cl)cc2)cc1 (stereo not drawn) | 0 | 14 | 14 | 44* | 0
CN(C(=S)NC(=O)c1ccccc1)c1c(N)n(Cc2ccccc2)c(=O)[nH]c1=O | -11 | -8 | -1 | 40* | 0
O=C(CSc1ccc(-c2ccco2)nn1)c1ccc(F)cc1 | -3 | 90 | + | 33 | 1
COC(=O)c1ccc(/C=C(\C#N)c2nc3ccccc3s2)cc1 | 4 | ? | 20* | -12 | -1
Cc1ccc(S(=O)(=O)/N=C2\C=C(NS(=O)(=O)c3ccccc3)C(=O)c3ccccc32)cc1 | / | / | / | 6 | /
Cc1cc(C)c2cc(C#N)c(NCCOC(=O)c3ccccc3C)nc2c1 | -1 | -9 | -1 | 0 | 3.2*
Cc1ccc2c(C)c(C(=O)Nc3ccc(S(=O)(=O)Nc4onc(C)c4C)cc3)oc2c1 | / | -11 | 0 | -3 | /
O=C(OCC(=O)N1CCN(C(=O)c2ccco2)CC1)c1cc(F)c(F)cc1Cl | / | / | / | 7 | /
CCOc1ncccc1C(=O)OCC(=O)NC(=O)c1ccccc1 | / | / | / | 0 | /
O=C(O)Cn1cnc2c(=S)nc[nH]c21 | 3 | 2 | 6 | 27 | 3.7*
O=C1CN(C(=O)c2cccs2)c2ccccc2N1 | 47* | 1 | -11 | -8 | 0
O=C(OCC(=O)N1CCCCCC1)c1ccc(F)cc1F | / | / | / | -1 | /
COc1cccc(CN(C)CC(=O)Nc2ccccc2C(=O)NC2CC2)c1 | / | / | / | 89* | /
C[N+]1(CC(=O)OCCCC2CCCCC2)CCCC1 | -4 | -9 | 55* | -119 | 0
CC(=O)Nc1ccc(C(=O)Nc2cccc(-c3cnc4ccccc4n3)c2)cc1 | 36* | -32 | ? | -26 | 0
C[C@H](O)[C@H](O)[C@H]1CNc2nc(N)[nH]c(=O)c2N1 | / | / | / | 89* | /
SMILES | eIF4E 4G PPI | eIF4H inh | PABP polyA inh | MLLE-PAM2 inh | PERK inh
CN1CCN(c2cc(N3CCN(C(=O)c4ccco4)CC3)c3c4c(onc24)-c2ccccc2C3=O)CC1 | / | 93* | 86* | -99 | /
ON=C1c2ccccc2-c2cc(Br)ccc21 | / | / | / | -6 | /
O=C(COC(=O)c1cccc(F)c1)NC(=O)NC1CCCC1 | / | / | / | -6 | /
CCc1ccc(C(=O)C(C)OC(=O)Cc2n[nH]c(=O)c3ccccc23)cc1 (stereo not drawn) | / | -6 | -8 | -6 | /
CC(=O)c1nn(-c2cccc(Br)c2)cc1C(=O)c1ccco1 | -3 | -6 | 5 | -4 | 2
CC1(OC(=O)CCc2ccccc2)C(=O)C=C2C=C(c3ccc(C#N)cc3)N(CC3CC3)C=C2C1=O (stereo not drawn) | 4 | 34 | 26 | 19 | /
COc1ccc(C(C)(O)c2nc(-c3ccc(F)c(Cl)c3)cs2)cc1 (stereo not drawn) | / | / | / | 9 | /
COc1ccc(/C=C(/CC(=O)Nc2ccccc2)c2nc3ccccc3s2)cc1 | -2 | 4 | 12 | -37 | 1
COC(=O)c1cc(S(=O)(=O)N2CCN(Cc3ccccc3)CC2)cn1C | / | -8 | 3 | 3 | /
COc1ccc(NC(=O)CSc2nc(N)c3cc4c(nc3n2)CC(C)(C)OC4)cc1 | -1 | -7 | 8 | -16 | 3.2*
CN(C)S(=O)(=O)c1ccc(N2CCCC2)c(C(=O)Nc2nc3ccc(F)cc3s2)c1 | -3 | + | 62* | 4 | 0
C[C@H](CO)N1C[C@H](C)[C@@H](CN(C)CC2CC2)Oc2c(NC(=O)Cc3ccccc3)cccc2C1=O | / | / | / | 7 | /
O=C(NCCCO)/C(=C/c1ccco1)NC(=O)c1ccc(Br)o1 | 11 | 58* | -6 | 8 | 0
Cc1cc2ccccc2n1CCNC(=O)c1ccc(Br)o1 | -1 | 59* | 52* | 43* | 1
CCN1C(=O)/C(=C2/SC(C)=C(C)N2CC)SC1=S | -5 | 0 | 10 | 52* | 0
CCc1nnc(NC(=O)CSc2nnc(-c3ccncc3)n2C)s1 | -8 | 0 | 11 | 10 | 3.3*
CCCCn1c(N)c(N(CC)C(=O)C2=NN(c3ccccc3)C(=O)CC2)c(=O)[nH]c1=O | / | / | / | -3 | /
CCn1c2ccccc2c2cc(NC(=O)C(C)OC(=O)c3ccc(NC(=O)CC#N)cc3)ccc21 (stereo not drawn) | / | / | / | -2 | /
O=C(O)c1ccccc1NSc1ccccc1[N+](=O)[O-] | -4 | 5 | 19 | 3 | 0
Cc1ccc(CNC(=O)CCC(=O)Nc2nnc(C)s2)cc1 | / | 0 | -9 | -1 | /
Cc1ccc(N2C(=O)CC(SCC(=O)Nc3ccc(S(N)(=O)=O)cc3)C2=O)cc1 (stereo not drawn) | -3 | 1 | -16 | 42* | -1
CC1(C)S[C@@H]2[C@H](NC(=O)[C@H](N)c3ccccc3)C(=O)N2[C@H]1C(=O)O | -2 | 63 | 13* | 3 | 0
O=C(NN=C1CCN(Cc2ccccc2)CC1)c1ccccc1O | -1 | -7 | -4 | 3 | 0
O=C(C(NS(=O)(=O)c1cccs1)c1ccccc1)N1CCN(c2ccccc2)CC1 (stereo not drawn) | -6 | 64* | 53* | 17 | -1
O=C(NCCS(=O)(=O)N1CCN(c2ccccc2)CC1)C1CCCCC1 | / | / | / | -5 | /
O=C(Nc1nccs1)C1CCCN1/C=C/C(=O)C(F)(F)F (stereo not drawn) | / | -11 | 11 | 1 | /
Cc1cc(S(=O)(=O)N2CCN(CC(=O)NCCc3cccs3)CC2)ccc1Br | / | / | / | 5 | /
CC1CCN(C(=O)COC(=O)C2CCN(S(=O)(=O)c3ccc(Cl)c(C(F)(F)F)c3)CC2)CC1 | / | / | / | -3 | /
O=C(NCCCN1CCOCC1)c1ccccc1N1C(=O)[C@@H]2Cc3c([nH]c4ccccc34)C(c3cccc(Cl)c3)N2C1=O (stereo partly drawn) | / | -3 | -13 | 13 | /

Bioassay records as filed in PubChem.
